Shown are actives, neighbours in structure and some others; about 3.1% of the full set was active somewhere.
ABHD5 PLIN5 PPI = blocks binding of human ABHD5 to perilipin-5; inhibition, % at 4 µM; Q00G26+Q8WTS1; Split G. princeps luciferase complementation, luminescence, 4 h; hit rate 0.78% among 360,000;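 active means inhibition above the mean inhibition across every tested compound plus 3 SD, cut at about 22% in these data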
Target sequence (Q00G26 whole entry, looked up): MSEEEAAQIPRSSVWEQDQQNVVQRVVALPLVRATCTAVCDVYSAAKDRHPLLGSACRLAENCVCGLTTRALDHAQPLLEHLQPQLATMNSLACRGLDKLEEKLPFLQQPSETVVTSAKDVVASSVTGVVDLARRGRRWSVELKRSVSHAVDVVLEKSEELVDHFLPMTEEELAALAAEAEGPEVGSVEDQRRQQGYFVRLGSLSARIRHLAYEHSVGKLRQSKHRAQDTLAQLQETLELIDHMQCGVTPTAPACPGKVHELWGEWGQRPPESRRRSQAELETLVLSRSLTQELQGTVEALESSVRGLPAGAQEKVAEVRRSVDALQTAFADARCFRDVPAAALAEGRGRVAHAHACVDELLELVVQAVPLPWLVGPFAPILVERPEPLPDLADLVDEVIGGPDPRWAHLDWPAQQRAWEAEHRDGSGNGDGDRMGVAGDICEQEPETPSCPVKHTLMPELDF
Target sequence (Q8WTS1 whole entry, looked up): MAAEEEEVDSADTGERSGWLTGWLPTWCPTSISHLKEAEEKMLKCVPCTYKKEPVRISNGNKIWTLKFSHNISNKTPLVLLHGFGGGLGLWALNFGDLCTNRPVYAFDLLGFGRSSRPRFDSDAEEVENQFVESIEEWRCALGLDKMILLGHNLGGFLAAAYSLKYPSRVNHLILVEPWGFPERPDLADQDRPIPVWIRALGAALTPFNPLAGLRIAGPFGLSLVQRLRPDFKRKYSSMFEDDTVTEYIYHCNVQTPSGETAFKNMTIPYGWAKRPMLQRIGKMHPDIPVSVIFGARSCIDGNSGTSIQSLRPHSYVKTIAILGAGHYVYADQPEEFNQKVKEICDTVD
KKLEB cytotox = reduces viability of KKLEB cystic fibrosis airway cells | KKLEB CF airway cells viability, ATPlite luminescence, overnight; stronger effect = lower value; cells stimulated with P. aeruginosa culture filtrate | activity change (cytotoxicity), % at 5 µM | hit rate 0.36% among 360,000;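 active means corrected activity change at or below -50% at 5 µM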
HIF-2a inh = blocks HIF-2a reporter activity. 786-0 RCC cells HIF-2a reporter, luciferase luminescence, overnight. inhibition, % at 18.8 µM. hit rate 0.72% among 360,000. AID 624352;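 active means inhibition of the luminescence signal of 40% or more relative to plate controls, in a single-dose primary screen at 18.75 µM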
TRPM1 prom inh = inhibitors of MITF-driven TRPM1 promoter in melanoma cells; inhibition, % at 12.5 µM; hit rate 0.83% among 330,000; SK-MEL-5 TRPM1 promoter luciferase, 24 h; AID 488899;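 active means mean inhibition across replicates of 60% or more, whatever share of single replicates reaches that level; inconclusive means some that reach 60%, reason not given; inactive means mean inhibition across replicates below 60%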
Peg3 promoter = inhibitors of Peg3 promoter; HeLa PEG-Prom luciferase reporter, luminescence, overnight; hit rate 1.7% among 360,000; inhibition, % at 20 µM; AID 588405;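 active means inhibition of at least 50% at 20 µM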
CF NFkB block = blocks PAF-induced NF-kB reporter in cystic fibrosis cells. inhibition, % at 5 µM. hit rate 0.86% among 360,000. KKLEB NF-kB-GFP reporter, GFP fluorescence overnight;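 active means at least 50% inhibition at 5 µM, scaled per plate between neutral and stimulator controls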;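 further: PAF is a Pseudomonas aeruginosa culture filtrate used as stimulus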
Of the large screens only hits and unclear results are named; the others gave an inactive call; ! = not confirmed by another sample.

CC(=O)OCC(=O)C1(O)CCC2C3CCC4CC(O)CCC4(C)C3C(=O)CC21C (centres undefined)	none (no result: TRPM1 prom inh)
CC1(C)C(/C=C/C=C/C=C/C=C2\N(CCCCS(=O)(=O)O)c3ccc4ccccc4c3C2(C)C)=[N+](CCCCS(=O)(=O)[O-])c2ccc3ccccc3c21	ABHD5 PLIN5 PPI 54
CC12CCC(=O)N1C(C(=O)Nc1nc3ccccc3s1)CS2 (centres undefined)	none
Cc1nc(Nc2ccc(C(=O)O)cc2)nc(Nc2ccc(C(=O)O)cc2)c1[N+](=O)[O-]	none
COc1ccc(CCN2CCC(Nc3nc4ccccc4n3Cc3ccc(F)cc3)CC2)cc1	TRPM1 prom inh 95.8, Peg3 promoter 82.0
CCOC(=O)c1cc(-c2ccccc2)sc1NC(=O)C(C)Sc1nnc(N)s1 (centres undefined)	none
CC1(C(=O)NCc2ccccc2)CSCC(=O)N1CC(F)(F)F (centres undefined)	none (no result: KKLEB cytotox, TRPM1 prom inh, Peg3 promoter, CF NFkB block)
N#C/C(=C(/O)COC(=O)CSc1ccc(Cl)cc1)c1nc2ccccc2[nH]1	Peg3 promoter 75
CCOc1ccc(NC(=O)N(O)C2(C#N)CCCCC2)cc1	Peg3 promoter 96
Cc1ccc([N+](=O)[O-])c(OCCCN2C(=O)NC(C)(C)C2=O)c1	none
CN(CC1CCCO1)S(=O)(=O)c1ccc(C(=O)Nc2nc(-c3ccccn3)cs2)cc1 (centres undefined)	Peg3 promoter 54
Cc1nnc(SCc2cnc(-c3ccc(C(C)C)cc3)s2)n1C	KKLEB cytotox -65
C=CCc1cc(C(=O)N2CCCCC2)ccc1O	CF NFkB block 51
CCc1ccc(C=C2SC(=S)N(CCCC(=O)Nc3ccc(C(=O)O)cc3)C2=O)cc1	HIF-2a inh 51 (no result: TRPM1 prom inh)
COc1ccc(OC)c2nc3c(C(=O)NCCN(C)C)cccc3nc12	TRPM1 prom inh 73, Peg3 promoter 90
CCCCN(C(=O)COC(=O)CSc1ccc([N+](=O)[O-])cc1)c1c(N)n(CCC)c(=O)[nH]c1=O	none
COc1cc(OC)cc(-c2oc(=O)c3cc(OC)c(OC)cc3c2C(F)(F)F)c1	TRPM1 prom inh 70
COc1ccc(-c2nn(-c3ccccc3)cc2CO)cc1	none
CCc1ccc2oc(C(=O)N3CCN(C)CC3)cc(=O)c2c1	none
O=C1/C(=C\c2ccc(-c3ccccc3[N+](=O)[O-])o2)C(c2ccccc2)=NN1c1ccccc1	none
CC1(C)CC[C@]2(C(=O)n3ccnc3)CC[C@]3(C)[C@H](C(=O)C=C4[C@@]5(C)C=C(C#N)C(=O)C(C)(C)[C@@H]5CC[C@]43C)[C@@H]2C1	KKLEB cytotox -70, HIF-2a inh 90, TRPM1 prom inh 94, Peg3 promoter 106, CF NFkB block 85
COc1ccc2[nH]c(C)cc(=O)c2c1	none
COc1ccc(OC)c(C2/C(=C(/O)c3ccccc3)C(=O)C(=O)N2Cc2ccco2)c1 (centres undefined)	none
CCCC(=O)N1CCN(c2ccc(NC(=O)c3cc4ccccc4o3)cc2Cl)CC1	TRPM1 prom inh inconclusive, Peg3 promoter 104
O=c1c2ccccc2sn1-c1ccccc1	ABHD5 PLIN5 PPI 111.1, Peg3 promoter 65.4
CCOc1ccc(N(CC(=O)Nc2ccccc2OCC)S(=O)(=O)c2c(C)noc2C)cc1	TRPM1 prom inh 64.8
C[C@@H]1CC2[C@@H]3CC[C@H]4CC(=O)CC[C@]4(C)C3=CC[C@]2(C)[C@@]1(O)C(=O)CO (some centres undefined)	none
CCN(CC(=O)Nc1ccc(NC(C)=O)cc1)C(=O)CN1C(=O)NC2(CCCC2)C1=O	none
CCN(CC)CCCNc1nc2cc(OC)c(OC)cc2c2nc(-c3ccccc3)nn12	none
CC(=O)NC(CC(=O)NCCCn1ccc2ccccc21)c1ccccc1 (centres undefined)	none
CC(C)C[C@@H](CO)N(Cc1ccccc1)S(=O)(=O)N(Cc1ccccc1)[C@H](CO)CC(C)C	Peg3 promoter 83.0
CC1=NN(C(=O)c2ccc(C)o2)C(O)(c2ccccc2)C1 (centres undefined)	none
Cc1ccccc1NS(=O)(=O)c1ccc(C(=O)NCC2CCCO2)cc1 (centres undefined)	none
Cc1ccc(C(C)C)c(OCc2ccc(C(=O)N/N=C/c3ccc(O)cc3O)cc2)c1	HIF-2a inh 71.5 (no result: TRPM1 prom inh)
O=C(Nc1cccc(S(=O)(=O)N2CCCCC2)c1)c1ccc2c(=O)n3c(nc2c1)CCCCC3	Peg3 promoter 90
O=C1C=CC(c2c[nH]c3ccccc23)CC1 (centres undefined)	ABHD5 PLIN5 PPI 22.6 (no result: KKLEB cytotox, TRPM1 prom inh, Peg3 promoter, CF NFkB block)
COc1ccc(CNC(=O)CCSCc2cccc(Cl)c2)cc1	none
COc1ccc(NC(=O)CSc2nc3ccc(Nc4nc(N5CCOCC5)nc(N5CCOCC5)n4)cc3s2)cc1	KKLEB cytotox -50, CF NFkB block 56
CN(C)/C=C(\C=N\OCc1ccc(Cl)cc1Cl)C(=O)Nc1ccc(Cl)c(Cl)c1	KKLEB cytotox -60.0, CF NFkB block 56.5
COc1ccc(C2NC(=S)NC3=C2CCCC3=C2SCCS2)cc1 (centres undefined)	TRPM1 prom inh 84
COc1cccc(C(=O)Nc2nc(-c3ccc(S(=O)(=O)N4CCOCC4)cc3)cs2)c1	Peg3 promoter 68
Cc1ccc(C(=O)O)cc1NS(=O)(=O)c1ccc2ccccc2c1	none
CCN1CCN(CCCNC(=O)c2ccc3c(c2)NC(=O)c2ccccc2S3)CC1	none (no result: TRPM1 prom inh)
O=C(N/N=C/c1ccc(O)cc1O)c1ccncc1	none
CC(C)C1C(=O)N(Cc2cn(CCC3OCCCO3)nn2)CCS(=O)(=O)N1Cc1ccc(-c2ccc(Cl)c(Cl)c2)cc1 (centres undefined)	Peg3 promoter 88 (no result: TRPM1 prom inh)
O=C(COc1ccc(S(=O)(=O)N2CCOCC2)cc1)NCc1ccccn1	none
CCc1ccc(/C=C2\SC(=S)N(CCCC(=O)N(CCO)c3ccccc3)C2=O)cc1	HIF-2a inh 65, Peg3 promoter 76 (no result: TRPM1 prom inh)
Cc1c(Cl)cccc1NC(=S)NNc1ncc(C(F)(F)F)cc1Cl	Peg3 promoter 54
CC1=C(O)c2ccccc2C(=O)C1=O	none (no result: TRPM1 prom inh)
COc1cccc(Cn2nc3c4cc(F)ccc4n(Cc4ccc(F)cc4)cc-3c2=O)c1	none
Cc1ccc(OCC(=O)c2cc(C)c(C)cc2C)c([N+](=O)[O-])n1	none
CCOC(=O)CC1(NC(=O)C2CCC(=O)N(CCc3ccccc3)C2)CCCCC1 (centres undefined)	none
CC(=O)Nc1ccc(C(=O)N2CCCCC2c2cc(C(=O)Nc3ccccc3Cl)no2)cc1 (centres undefined)	none (no result: TRPM1 prom inh)
CCOC(=O)c1c(NC(=S)NCCc2ccccc2)sc2c1CC(C(C)C)OC2 (centres undefined)	CF NFkB block 60
COC(=O)C(CC(C)C)NC(=O)C(Cc1ccccc1)NC(=O)C1CCCN1C(=O)OC(C)(C)C (centres undefined)	none
CN(C)CCNC=C(C(=O)Nc1ccc(Cl)cc1Cl)C(=O)Nc1ccc(Cl)cc1Cl	Peg3 promoter 91.0
CCN1C(Nc2ccccc2)=NC[C@@H]1Cc1ccccc1	none
CCOc1ccc(N(CC(=O)NC2CCCCC2)C(=O)CCC(=O)Nc2cc(C)ccn2)cc1	none
O=[N+]([O-])c1ccc(/C=N/n2c(CO)nc3ccccc32)s1	TRPM1 prom inh 72
Cc1c(C#N)c(NC(=O)CCl)n(Cc2cccs2)c1C	TRPM1 prom inh 77
O=C(c1cc(C2CCCCN2S(=O)(=O)c2cccs2)on1)N1CCOCC1 (centres undefined)	none (no result: TRPM1 prom inh)
COc1ccccc1-c1cc2nc(-c3ccccc3)cc(N3CCN(C(=O)c4ccco4)CC3)n2n1	Peg3 promoter 73 (no result: TRPM1 prom inh)
CC1NC(=S)N(Cc2ccccc2)C1=O (centres undefined)	none
CC(C)NC(=O)c1cnc(N2CCN(c3ccccn3)CC2)c2ccccc12	none

Assay outcomes (PubChem BioAssay)
